20 compounds from PubChem BioAssay can be followed below.

Broadly, the remaining activity is the signal under treatment as a percentage of the control signal. For orientation: viability means a read-out of living cells in per cent, often relative to untreated cells. Broadly, the inhibition is the relative decrease from the control value, in per cent.

“And” between values parts separate entries of the source, which are not always exact repeats. Identical values can stand only once. The source made the active and inactive calls. Unless noted, no rule for the calls is given here.

In assay [1] the test system is Aerobactin synthetase IucA (Klebsiella pneumoniae). Nature of the assay: IucA aerobactin synthetase inhibitors, biochemical, Tocris library, absorbance (AID 1345561).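 Also: 100% = enzyme without compound and 0% = no enzyme.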 Particulars: purified IucA enzyme assay, absorbance (OD) read-out; stronger effect = lower value;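 tested at 8 µM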.
Assay [2] in a line: sensitizers of A549 cells to miR-34 induction, primary screen, imaging, A549 dox-inducible miR-34, nuclei and caspase counts (AID 1347080;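 active = compounds whose cell count with miR-34 switched on is under 0.7 times the count with it off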). Particulars: A549 miR-34 inducible, Hoechst nuclei count, 48 h.
The nature of assay [3]: viability rescue of complex I mutant cybrids, primary screen, cell-based, galactose medium, ATP luminescence (AID 1645843;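 active = z-score of at least 1.8 in each of two replicates, scored against plate mean and spread of sample wells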;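 also: positive z means more ATP and so rescue of galactose-driven cybrid death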). Particulars: complex I mutant cybrid cells, 72 h, stronger effect = higher value.
Assay [4] can be described thus: liver-stage malaria parasite growth inhibition, primary screen, cell-based, HepG2, luciferase luminescence, HepG2 viability (AID 624349; in the data active = parasite load remaining mostly below about 12%, no sharp cut-off; inactive = mostly above about 10%;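 also: 100% = mean of DMSO negative control wells on the same plate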). The settings on record: P. berghei liver stage in HepG2, luciferase luminescence, concentration not given here; parasite load remaining: stronger effect = lower value; viability: measured here: HepG2 viability without parasites.
Assay [5] in a line: LFS_MB_P medulloblastoma growth inhibition, cell-based, chromothripsis tumors, cisplatin or BGB combos (AID 1671449; in the data active = inhibition above about 80%;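 also: cells exposed for 96 hours; 0% = vehicle DMSO and 100% = killing by high DMSO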). Particulars: LFS_MB_P medulloblastoma cells.
A short description of assay [6]: HDN33 neuroblastoma growth inhibition, cell-based, chromothripsis tumors, cisplatin or BGB combos (AID 1671450; in the data active = inhibition above about 80%;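 also: cells exposed to compound for four days; 0% = vehicle DMSO and 100% = cell killing by high DMSO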). The settings on record: HDN33 neuroblastoma cells, stronger effect = higher value.
A short description of assay [7]: ICB984 medulloblastoma cell growth inhibition, synergistic combos for chromothripsis tumors, cisplatin or BGB combos (AID 1671451).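 Also: cells exposed for 96 hours before readout; 0% = vehicle DMSO and 100% = killing by high DMSO.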 Particulars: ICB984 medulloblastoma cells, drug combinations, stronger effect = higher value.
Assay [8] can be described thus: HTB85 osteosarcoma cell growth inhibition, synergistic combos for chromothripsis tumors, BGB or cisplatin IC20 combos (AID 1671453; in the data active = inhibition above about 80%;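 also: cells exposed for 96 hours before readout; 0% = vehicle DMSO and 100% = high DMSO killing control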). Particulars: HTB85 osteosarcoma cells, drug combinations, stronger effect = higher value.
The mark [9] stands for this setting: stronger effect = lower value, cell number ratio, induced over uninduced.
The mark [10] stands for this setting: measured here: relative caspase fold change +Dox/-Dox.
[11] abbreviates: measured here: total cells with miR-34 induction, stronger effect = lower value.
Where [12] appears, read: measured here: total cells without miR-34 induction.

For `N#C/C(=C\c1ccc(O)c(O)c1)C(N)=O`, in assay [1], the remaining activity was 122% (inactive). Moreover, the fold change in assay [2] (setting [9]) was 0.887 (inactive); in assay [2] (setting [10]) it was 1.74. The cell count in assay [2] (setting [11]) was 9080; in assay [2] (setting [12]) it was 10200. In addition, in assay [3], the z-score is -0.47 (inactive).
For `CCCCC1CCC(c2nc(-c3ccncc3)no2)CC1` (stereo not given), in assay [1], the remaining activity was 122% (inactive). The fold change in assay [2] (setting [9]) was 0.974 (inactive) and 0.949 (inactive); in assay [2] (setting [10]), 0.608 and 1.14. For the same compound, the cell count in assay [2] (setting [11]) is 5260 and 8140; in assay [2] (setting [12]), 5400 and 8570. Further, the z-score in assay [3] is -0.62 (inactive).
For the compound `N#C/C(=C\c1ccc(O)c(O)c1)C(=O)NCCCc1ccccc1`, the remaining activity in assay [1] is 98.4% (inactive). In addition, the fold change in assay [2] (setting [9]) was 0.871 (inactive); in assay [2] (setting [10]), 1.07. Further, the results for the cell count in assay [2] (setting [11]) and in assay [2] (setting [12]) were 7250 and 8330, respectively. Moreover, the z-score in assay [3] was -0.64 (inactive).
Consider `c1cc2c3c(c1)c1c(n3CCNC2)CCCC1`, for which, in assay [1], the remaining activity is 120% (inactive). Moreover, the fold change in assay [2] (setting [9]) was 0.921 (inactive); in assay [2] (setting [10]), 1.32. For the same compound, the cell count in assay [2] (setting [11]) was 7680; in assay [2] (setting [12]), 8340. The z-score in assay [3] was -0.505 (inactive).
Consider `COc1cc2c(cc1C(F)(F)F)N(C(=O)Nc1cc(F)cc(-c3cccnc3)c1)CC2`, for which the remaining activity in assay [1] was 97.1% (inactive). Further, the fold change was 0.848 (inactive) in assay [2] (setting [9]) and 0.948 in assay [2] (setting [10]). Further, the cell count was 5790 in assay [2] (setting [11]) and 6820 in assay [2] (setting [12]). Besides, in assay [3], the z-score was -0.61 (inactive).
Take `Nc1ccc(-c2cccc3c(=O)cc(N4CCOCC4)oc23)cc1`: the parasite load remaining in assay [4] was 43.6% (inactive). Moreover, in assay [4], the viability was 83.4%. Also, in assay [1], the remaining activity is 104% (inactive). Also, the fold change was 0.901 (inactive) in assay [2] (setting [9]) and 1.45 in assay [2] (setting [10]). Also, the cell count in assay [2] (setting [11]) is 3870; in assay [2] (setting [12]) it was 4300. Besides, the z-score in assay [3] is 4.44 (active).
`CC(=O)N(OCc1ccccc1)[C@@H]1c2cc(C#N)ccc2OC(C)(C)[C@H]1O`: in assay [1], the remaining activity was 105% (inactive). The fold change is 0.887 (inactive) in assay [2] (setting [9]) and 0.973 in assay [2] (setting [10]). The cell count in assay [2] (setting [11]) amounted to 8320; in assay [2] (setting [12]) it was 9380. The z-score in assay [3] was 0.705 (inactive).
In the case of `Cc1nc2sccn2c(=O)c1CCN1CCC(=C(c2ccccc2)c2ccc(F)cc2)CC1`, in assay [1], the remaining activity was 120% (inactive). The values for the fold change in assay [2] (setting [9]) and in assay [2] (setting [10]) were 0.974 (inactive) and 1.11, respectively. The cell count in assay [2] (setting [11]) came out at 7180; in assay [2] (setting [12]) it was 7370. In addition, the z-score in assay [3] is -0.655 (inactive).
As to `C=CC(=O)c1ccc2ccccc2c1`, the remaining activity in assay [1] was 118% (inactive). Moreover, the fold change in assay [2] (setting [9]) was 0.911 (inactive); in assay [2] (setting [10]), 1.23. For the same compound, the cell count in assay [2] (setting [11]) amounted to 8570; in assay [2] (setting [12]), 9410. Besides, the z-score in assay [3] is -0.58 (inactive).
On to `COC(=O)c1c(-c2cc(OC)c(OC)c(OC)c2)c2ccnc(OCc3ncccn3)c2c(=O)n1Cc1ccnc(C)c1`, for which the remaining activity in assay [1] is 117% (inactive). Also, the fold change is 0.972 (inactive) in assay [2] (setting [9]) and 0.845 in assay [2] (setting [10]). Moreover, the cell count in assay [2] (setting [11]) was found to be 8000; in assay [2] (setting [12]), 8240. In assay [3], the z-score was -0.06 (inactive).
For the compound `Cc1cccc(C)c1NC(=O)C[N+](C)(C)C`, the remaining activity in assay [1] was 109% (inactive). The fold change in assay [2] (setting [9]) was 1 (inactive); in assay [2] (setting [10]), 0.946. The cell count came out at 9170 in assay [2] (setting [11]) and 9160 in assay [2] (setting [12]). The z-score in assay [3] was -0.035 (inactive).
Regarding `O=C1CC2(CCCC2)CC(=O)N1CCCCNCC1COc2ccccc2O1` (stereo not given), in assay [1], the remaining activity was 102% (inactive). The results for the fold change in assay [2] (setting [9]) and in assay [2] (setting [10]) were 0.892 (inactive) and 0.89, respectively. Besides, the cell count in assay [2] (setting [11]) worked out at 8660; in assay [2] (setting [12]) it was 9710. The z-score in assay [3] was -1.01 (inactive).
For the compound `FC(F)(F)c1cc(CO[C@H]2CCCN[C@H]2c2ccccc2)cc(C(F)(F)F)c1`, the remaining activity in assay [1] is 112% (inactive). Moreover, the values for the fold change in assay [2] (setting [9]) and in assay [2] (setting [10]) were 1.01 (inactive) and 0.987, respectively. Moreover, the cell count in assay [2] (setting [11]) was 2150; in assay [2] (setting [12]), 2140. Moreover, the z-score in assay [3] is -0.8 (inactive).
Take `CCCCCCNC(=O)Nc1ccc(S(=O)(=O)Nc2ccc(CCNC[C@H](O)COc3ccc(O)cc3)cc2)cc1`: the remaining activity in assay [1] is 94.3% (inactive). The fold change in assay [2] (setting [9]) is 0.938 (inactive); in assay [2] (setting [10]), 1.32. Further, the cell count in assay [2] (setting [11]) was found to be 8320; in assay [2] (setting [12]) it was 8870. Further, the z-score in assay [3] is -0.435 (inactive).
On to `COc1[nH]c2ccc(F)cc2c1C(=O)OCC1CCN(CCNS(C)(=O)=O)CC1`, for which the remaining activity in assay [1] was 110% (inactive). In addition, the fold change in assay [2] (setting [9]) is 0.927 (inactive); in assay [2] (setting [10]) it was 0.654. Further, the cell count in assay [2] (setting [11]) was 8220; in assay [2] (setting [12]) it was 8880. The z-score in assay [3] was -0.185 (inactive).
For the compound `CC(C)C1C2CCC(C2)C1N` (stereo not given), in assay [1], the remaining activity is 119% (inactive). Also, the fold change is 0.973 (inactive) in assay [2] (setting [9]) and 0.597 in assay [2] (setting [10]). The results for the cell count in assay [2] (setting [11]) and in assay [2] (setting [12]) were 9360 and 9620, respectively. Also, in assay [3], the z-score is -0.42 (inactive).
Regarding `CCCCCCN(CCCCCC)C(=O)Cc1c(-c2ccc(Cl)cc2)[nH]c2ccc(Cl)cc12`, in assay [1], the remaining activity is 102% (inactive). The fold change was 0.89 (inactive) in assay [2] (setting [9]) and 0.984 in assay [2] (setting [10]). Further, the cell count in assay [2] (setting [11]) was 5700; in assay [2] (setting [12]), 6410. Besides, the z-score in assay [3] is -1.19 (inactive).
For the compound `O=c1[nH]cnc2ccccc12`, in assay [1], the remaining activity is 102% (inactive). The fold change is 0.942 (inactive) in assay [2] (setting [9]) and 1.88 in assay [2] (setting [10]). Further, the cell count in assay [2] (setting [11]) was 8900; in assay [2] (setting [12]), 9450. Also, in assay [3], the z-score is -0.085 (inactive). Besides, the inhibition was -17.1% (inactive) in assay [5] (at 0.5 µM, stronger effect = higher value); -35.2% in assay [5] (measured here: combination with BGB IC20, at 0.005 µM); -30.5% in assay [5] (measured here: combination with BGB IC40, at 0.005 µM); -20.2% in assay [5] (measured here: combination with BGB IC40, at 0.05 µM); -41% in assay [5] (measured here: combination with cisplatin, at 0.5 µM, stronger effect = higher value); -52.6% in assay [5] (measured here: combination with cisplatin, at 5 µM, stronger effect = higher value). Moreover, the inhibition was -24.4% in assay [6] (BGB combo, at 5 µM); -4.24% (inactive) in assay [6] (at 0.5 µM); 7.34% in assay [6] (cisplatin combo, at 5 µM); 2.06% in assay [6] (measured here: with BGB IC20 combination, at 0.5 µM); -23.5% in assay [6] (measured here: with cisplatin IC20 combination, at 0.5 µM); 3.32% in assay [6] (single agent, at 5 µM). In addition, the inhibition in assay [7] (BGB IC20 combo, at 0.005 µM) is -9.29%; in assay [7] (BGB IC40 combo, at 0.005 µM), -31.8%; in assay [7] (BGB IC40 combo, at 0.05 µM) it was -19.2%; in assay [7] (at 0.5 µM) it was -16.4% (inactive); in assay [7] (cisplatin combo, at 0.05 µM), -23.5%; in assay [7] (cisplatin combo, at 0.5 µM), -12.5%. The inhibition in assay [7] (cisplatin combo, at 5 µM) was -22.5%; in assay [7] (measured here: 5 uM single agent, at 5 µM), -4.22%; in assay [8] (at 0.5 µM), -3.81% (inactive); in assay [8] (measured here: with BGB IC20, at 0.5 µM), -2.72%; in assay [8] (measured here: with BGB IC20, at 5 µM), 7.21%; in assay [8] (measured here: with cisplatin IC20, at 0.5 µM), 2.1%. Also, the inhibition in assay [8] (measured here: with cisplatin IC20, at 5 µM) was -54.4%; in assay [8] (single agent, at 5 µM) it was -7.3%.
For `O=C(CCCc1ccc(-c2ccccc2F)cc1)Nc1ccc(O)cc1`, the parasite load remaining in assay [4] is 21.2% (inactive). Moreover, the viability in assay [4] was 102%. Besides, in assay [1], the remaining activity was 95.9% (inactive). The fold change in assay [2] (setting [9]) is 1.05 (inactive); in assay [2] (setting [10]), 1.19. The cell count is 2340 in assay [2] (setting [11]) and 2220 in assay [2] (setting [12]). Moreover, the z-score in assay [3] was -0.66 (inactive).
Consider `O=C(OCCN1CCCCC1)c1c[nH]c2ccccc12`, for which, in assay [1], the remaining activity is 82.2% (inactive). Further, the fold change is 0.911 (inactive) in assay [2] (setting [9]) and 0.811 in assay [2] (setting [10]). The cell count was found to be 9250 in assay [2] (setting [11]) and 10200 in assay [2] (setting [12]). Also, the z-score in assay [3] is 0.69 (inactive).
